Inconclusive results are not listed. Calls of active or inactive are those of the source. Rule for the calls: active = hit-call score of the fitted dose curve at least 0.9, where 1 is the maximum; inconclusive = response in the unintended direction; inactive = score below 0.9.

This experiment deals with Glucocorticoid receptor (Homo sapiens) (UniProt P04150). Briefly: ATG_GR_TRANS: Attagene TRANS-FACTORIAL HepG2 Assay for human Glucocorticoid Receptor (GR) (AID 2282978).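 Note: activators score as hits since higher reporter transcript over DMSO is fitted.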 The note with it: HepG2 Attagene TRANS GR reporter, mRNA transcription. On the procedure: ATG_TRANS is a cell-based, multiplexed-readout assay that uses HepG2, a human liver cell line, with measurements taken at 24 hours after chemical dosing in a 24-well plate.ATG_GR_TRANS is one of 30 assay component(s) measured or calculated from the ATG_TRANS assay. It is designed to make measurements of mRNA induction, a form of inducible reporter, as detected with fluorescence intensity signals by Reverse transcription polymerase chain reaction (RT-PCR) and Capillary electrophoresis technology.Data from the assay component ATG_GR_TRANS was analyzed into 1 assay endpoint. This assay endpoint, ATG_GR_TRANS, was analyzed in the positive analysis fitting direction relative to DMSO as the negative control and baseline of activity. Using a type of inducible reporter, measures of mRNA for gain-of-signal activity can be used to understand the reporter gene at the transcription factor-level as they relate to the gene NR3C1. Furthermore, this assay endpoint can be referred to as a primary readout, because this assay has produced multiple assay endpoints where this one serves a reporter gene function. To generalize the intended target to other relatable targets, this assay endpoint is annotated to the nuclear receptor intended target family, where the subfamily is steroidal.
Sequence of Glucocorticoid receptor (Homo sapiens) (P04150 whole entry, looked up): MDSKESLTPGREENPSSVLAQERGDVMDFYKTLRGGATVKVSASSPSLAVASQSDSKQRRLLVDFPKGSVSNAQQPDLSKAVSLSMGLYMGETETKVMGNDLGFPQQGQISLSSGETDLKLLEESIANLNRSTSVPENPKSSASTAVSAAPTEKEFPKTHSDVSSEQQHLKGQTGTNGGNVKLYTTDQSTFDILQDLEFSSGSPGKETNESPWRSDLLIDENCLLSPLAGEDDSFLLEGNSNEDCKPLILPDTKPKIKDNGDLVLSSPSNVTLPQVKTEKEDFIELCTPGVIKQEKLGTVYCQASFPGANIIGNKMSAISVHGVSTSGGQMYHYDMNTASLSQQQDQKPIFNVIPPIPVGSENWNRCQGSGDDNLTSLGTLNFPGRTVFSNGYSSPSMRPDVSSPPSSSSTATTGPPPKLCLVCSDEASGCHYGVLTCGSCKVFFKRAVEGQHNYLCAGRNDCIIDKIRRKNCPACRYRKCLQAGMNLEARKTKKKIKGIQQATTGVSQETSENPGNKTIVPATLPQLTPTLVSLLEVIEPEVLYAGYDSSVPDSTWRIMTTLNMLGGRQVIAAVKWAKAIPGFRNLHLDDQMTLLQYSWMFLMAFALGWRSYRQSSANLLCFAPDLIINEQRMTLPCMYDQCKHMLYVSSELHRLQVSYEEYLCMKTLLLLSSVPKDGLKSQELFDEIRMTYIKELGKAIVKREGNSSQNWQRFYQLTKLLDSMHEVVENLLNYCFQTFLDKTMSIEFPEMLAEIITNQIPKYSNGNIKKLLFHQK
Human liver HepG2 cells are transiently transfected with multiple reporter transcription units (MRTUs) in 6-well plates using FuGene 6 reagent (Roche; 3 ml FuGene/1 mg DNA). The MRTU constructs are regulated by a cis-regulating element (promoter). […] A major difference between the CIS and TRANS system is that in CIS activities of endogenous TFs are measured, whereas the TRANS assay evaluates changes in activities of exogenous, chimeric NR-Gal4 proteins. […] At the end of 24 hour incubation, total RNA was isolated using TriZol reagent (Invitrogen). The isolated RNA is then reverse-transcribed using oligo(dT) primer and Mo-MLV reverse transcriptase (Invitrogen) with DNAse I (Ambion) treatment for 30 min. The one-tenth of the produced cDNA was amplified by PCR using Taq DNA polymerase (Invitrogen) and two reporter sequence-specific primers. The PCR products were fluorescently labeled by primer extension with 6-arboxyfluorescein (6-FAM) 5'-labeled reporter sequence-specific primer (2 min at 95 C, 20 s at 68 C and 10 min at 72 C) and these products were digested with 5U of HpaI (New England Biolabs) for 2h at 37 C. The fragments were purified using Qiaquick PCR columns (Qiagen), analyzed on an ABI 3130xL genetic analyzer (Applied Biosystems) with peak positions identified by using a set of X-rhodamine (ROX)-labeled MapMarker1000 molecular weight standards (BioVentures). The raw capillary electrophoresis data was processed using Attagraph software (Attagene).
On to `O=C1C=CC(=O)c2ccccc21`, for which the call was inactive.

Turning to `O=NN1CCCCCCC1`, the compound was classed as inactive.

With `ClCCCCl`, the result was inactive.

Consider `CC(C)[C@H](C(=O)OC(C#N)c1cccc(Oc2ccccc2)c1)c1ccc(OC(F)F)cc1` (stereo not given in full), for which the compound was classed as inactive.

Consider `CCCCCCCCCCCCN(C)C`, for which the call was inactive.

With `O=C(N[C@H]1CN2CCC1CC2)c1ccc2c(c1)OCCO2`, the result was inactive.

Take `Cc1ccc2nc3sc(=O)sc3nc2c1`: the outcome was inactive.

With `O=S(=O)(Oc1ccc(Cl)cc1)c1ccc(Cl)cc1`, the outcome was inactive.

On to `CC(C)CP(=S)(S)CC(C)C`, for which the result was inactive.

Take `BrCC(Br)c1ccccc1` (stereo not given): the call was inactive.

Turning to `Brc1ccc(Oc2c(Br)cc(Br)cc2Br)c(Br)c1`, the outcome was inactive.

For the compound `CN(C)c1ccc(N=O)cc1`, the result was inactive.

For `O=[N+]([O-])c1cc([As](=O)(O)O)ccc1O`, the call was inactive.

For `COc1ccc([N+](=O)[O-])cc1O`, the outcome was inactive.

As for `O=[N+]([O-])c1ccccc1O`, the compound was called inactive.

Consider `CCC[CH2][Sn]([CH2]CCC)([CH2]CCC)[CH2]CCC`, for which the result was inactive.

Regarding `CC(=O)C(F)(F)C(F)(F)F`, the compound was called inactive.

In the case of `C[CH2][Hg][S]c1ccccc1C(=O)O`, the call was inactive.

Turning to `CCOP(=S)(OCC)SCSc1cc(Cl)ccc1Cl`, the call was inactive.

In the case of `COC(F)(C(F)(F)C(F)(F)F)C(F)(C(F)(F)F)C(F)(F)F` (stereo not given), the compound was classed as inactive.

With `CS(=O)(=O)c1ccc(C(=O)C2C(=O)CCCC2=O)c(Cl)c1COCC(F)(F)F`, the outcome was inactive.

Take `CC(C)(c1ccc(O)c(-c2ccccc2)c1)c1ccc(O)c(-c2ccccc2)c1`: the compound was called inactive.

As to `C[As+](C)(C)CC(=O)[O-]`, the call was inactive.

`CCOCn1c(-c2ccc(Cl)cc2)c(C#N)c(Br)c1C(F)(F)F`: the call was inactive.

For `CCN(N=O)C(N)=O`, the outcome was inactive.

With `C=CCOC(F)(C(F)(F)F)C(F)(F)F`, the compound was classed as inactive.

On to `Nc1c(Oc2ccccc2)cc(O)c2c1C(=O)c1ccccc1C2=O`, for which the compound was classed as inactive.

For `CCOC(=O)OC1=C(c2cc(C)ccc2C)C(=O)NC12CCC(OC)CC2` (stereo not given), the outcome was inactive.

Regarding `CC[N+](CC)(CC)CC`, the compound was called inactive.

With `COc1nn(C(=O)NS(=O)(=O)c2ccccc2OC(F)(F)F)c(=O)n1C`, the call was inactive.

`CC(O)(CS(=O)(=O)c1ccc(F)cc1)C(=O)Nc1ccc(C#N)c(C(F)(F)F)c1` (stereo not given): the result was inactive.

On to `O=NN1CCCCCC1`, for which the compound was classed as inactive.

With `CCCCCCCCCCCCCl`, the call was inactive.

Take `CN(C)CCN(C)C`: the compound was called inactive.

Turning to `CC(C)CC(C)(c1ccc(O)cc1)c1ccc(O)cc1`, the compound was classed as inactive.

For `O=c1[nH]c2ccccc2n1C1CCN(CCCC(c2ccc(F)cc2)c2ccc(F)cc2)CC1`, the call was inactive.

Take `C=CC(=O)[O][Sn]([CH2]CCC)([CH2]CCC)[CH2]CCC`: the compound was classed as inactive.

As for `N#CCC#N`, the call was inactive.

As for `CCCCOC(=O)COC(=O)c1ccccc1C(=O)OCCCC`, the compound was classed as inactive.

Regarding `C=CC(Cl)CCl` (stereo not given), the outcome was inactive.

(Values after PubChem BioAssay (EPA / NIEHS).)
